An excerpt weighted towards active compounds, which were near 0.94% of everything screened.
SKBR3 24h inh: SK-BR-3 proliferation inhibitors. SK-BR-3 viability, CellTiter-Glo ATP luminescence, 24 h; active compounds read low. viability, % at 10 µM. 0.47% of 41,000 active. AID 847;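 active means viability at or below the median of all test compounds minus 3 SD, in both replicates if run twice, cut at about 45% in these data; inconclusive means duplicate replicates that disagree with each other; inactive means viability above that cutoff in every replicate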;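 further: 100% = median untreated cell wells and 0% = median positive control drug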
HER2 expr 66K: Her2 kinase expression inhibition. P04626. SKBR-3 HER2 protein level, AlphaScreen, 18-24 h; active compounds read low. HER2 level % of control, % at 10 µM. 0.69% of 65,000 active;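 active means HER2 level under 5% of the carrier-only control; inconclusive means no clear call, values can overlap the other calls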;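 further: 100% = DMSO carrier and 0% = 500 nM PU-H71 HSP90 inhibitor; lower value means stronger loss of Her2 protein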
Target sequence (P04626 whole entry, looked up): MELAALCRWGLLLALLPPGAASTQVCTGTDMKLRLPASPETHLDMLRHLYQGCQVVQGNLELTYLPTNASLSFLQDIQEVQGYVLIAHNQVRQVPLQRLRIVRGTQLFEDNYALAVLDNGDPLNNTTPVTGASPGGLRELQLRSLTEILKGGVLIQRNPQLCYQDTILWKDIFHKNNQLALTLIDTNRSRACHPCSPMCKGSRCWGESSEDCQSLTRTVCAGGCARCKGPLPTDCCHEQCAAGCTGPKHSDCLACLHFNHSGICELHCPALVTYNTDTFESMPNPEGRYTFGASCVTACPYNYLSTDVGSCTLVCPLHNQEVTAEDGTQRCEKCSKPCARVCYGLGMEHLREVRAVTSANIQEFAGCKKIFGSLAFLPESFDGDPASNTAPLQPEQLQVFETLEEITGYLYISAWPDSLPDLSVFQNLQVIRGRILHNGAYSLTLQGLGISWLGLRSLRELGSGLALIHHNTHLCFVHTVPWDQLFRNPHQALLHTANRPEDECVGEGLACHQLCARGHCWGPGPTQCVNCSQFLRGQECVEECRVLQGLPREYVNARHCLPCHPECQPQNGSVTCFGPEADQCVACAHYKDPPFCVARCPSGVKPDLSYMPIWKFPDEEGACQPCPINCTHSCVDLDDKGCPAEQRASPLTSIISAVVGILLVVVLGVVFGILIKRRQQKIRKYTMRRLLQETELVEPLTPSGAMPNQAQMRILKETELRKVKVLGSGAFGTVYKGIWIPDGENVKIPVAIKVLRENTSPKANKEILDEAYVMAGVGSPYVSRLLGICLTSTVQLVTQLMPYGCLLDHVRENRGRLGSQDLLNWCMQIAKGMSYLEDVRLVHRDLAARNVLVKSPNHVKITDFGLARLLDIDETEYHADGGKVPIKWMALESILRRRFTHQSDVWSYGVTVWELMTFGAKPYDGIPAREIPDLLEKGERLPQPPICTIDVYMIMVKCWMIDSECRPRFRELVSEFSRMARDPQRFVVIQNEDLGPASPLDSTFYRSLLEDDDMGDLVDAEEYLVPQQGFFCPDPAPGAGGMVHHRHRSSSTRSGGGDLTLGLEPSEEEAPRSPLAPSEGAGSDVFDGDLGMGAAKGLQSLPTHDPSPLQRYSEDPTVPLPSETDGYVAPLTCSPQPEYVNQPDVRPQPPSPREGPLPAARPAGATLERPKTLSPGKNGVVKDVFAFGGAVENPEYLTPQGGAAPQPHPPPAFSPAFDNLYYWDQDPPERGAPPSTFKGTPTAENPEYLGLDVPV
MMP-13 inhibitor: inhibitors of human MMP13; P45452; MMP-13 fTHP FRET cleavage, Mca fluorescence; inhibition, % at 4 µM; 0.07% of 65,000 active; AID 570;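 active means inhibition above the mean of compound-free control plate wells plus 3 SD, cut at about 14% in these data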;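 further: 0% = DMSO wells and 100% = wells with reference MMP-13 inhibitor after basal subtraction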
* = called active by the depositor; ? = inconclusive; / = no result shown.

SMILES	SKBR3 24h inh	HER2 expr 66K	MMP-13 inhibitor
CCOC(=O)CC1=C(C(=O)OCC)C(c2ccc(C)o2)C(C#N)=C(N)O1 (stereo unspecified)	63.2	66.5	-9.8
CCOC(=O)CC(=O)CSc1ncnc2c1oc1ccccc12	75.7	98.5	-3.0
COc1ccc(CN2C(=O)CN=C2Nc2cc(C)ccc2C)cc1	/	85.8	5.4
CC12CCC(c3c(C(=O)Nc4nccs4)nn(-c4ccccc4)c31)C2(C)C (stereo unspecified)	/	152.7	0.6
CSc1nnnn1-c1ccc(C(=O)OCC(=O)N2CCOCC2)cc1	80.9	86.5	-0.2
CN1CC2=Cc3ccccc3OC23Oc2ccccc2C=C3C1	91.5	-7.0*	1.4
C=CCn1c(SCC(=O)NCc2cccs2)nnc1C1CCCCC1	/	156.1	-3.9
CCOC(=O)C1=C(C)NC(SCC(=O)O)=NC1c1ccccc1 (stereo unspecified)	97.9	94.3	-0.2
c1csc(Cc2nc(-c3ccc(-n4cccc4)cc3)no2)c1	/	97.6	-6.7
Cc1ccc(N2C(=O)CSC2c2cccnc2)cc1F (stereo unspecified)	72.1	71.8	-11.0
COC(=O)c1cccc(CSc2nnc(-c3ccco3)n2-c2ccccc2)c1	35.5*	109.0	-4.9
CC(C)[C@H](NC(=O)OC(C)(C)C)c1nnc(S(=O)(=O)Cc2c(F)cccc2Cl)o1	157.4	-12.5*	2.5
O=c1[nH]c(CSc2nnc(-c3ccncc3)n2Cc2ccco2)nc2ccccc12	77.7	112.9	-10.8
CC(NC(=O)CSc1ncnc2nc[nH]c12)c1ccccc1 (stereo unspecified)	86.3	116.4	/
CC(NC(=O)c1ccc2c(c1)OCO2)C1CCCO1 (stereo unspecified)	64.8	121.5	-0.8
COCc1nnc(NC(=O)c2ccc(S(=O)(=O)N(C)C3CCCCC3)cc2)o1	26.6*	106.1	-3.6
N#CCSc1nc2cc(C(=O)N3CCC(C(N)=O)CC3)ccc2c2nc3ccccc3n12	/	-1.2*	-2.0
CCOC(=O)CN1CC23C=CC(O2)C(C(=O)Nc2ccc(OC)cc2OC)C3C1=O (stereo unspecified)	/	90.1	6.9
CCOC(=O)C(C(C)=O)c1c(Br)c(O)c(O)c2c(C(=O)c3ccc(C)cc3)coc12 (stereo unspecified)	?	-20.7*	5.6
Cc1ccc(N(CC(=O)NC2CC3CCC2C3)S(C)(=O)=O)cc1C (stereo unspecified)	90.2	-28.3*	-2.8
Cc1nnc(SCC(=O)N2c3ccccc3Sc3ccccc32)n1N	108.7	108.1	-6.3
O=C(NC1CCCCC1)NC1(C(=O)NCCCN2CCOCC2)CCCCC1	/	119.2	-2.6
Cc1oc2cc3c(C(=O)OCCN(C)C)c(C)oc3cc2c1C(=O)OCCN(C)C	103.4	83.3	1.8
COc1ccc(Nc2nc(C(=O)NCCCN3CCOCC3)cs2)cc1	81.7	72.0	-5.0
CCOC(=O)CSc1nnc([C@H](Cc2ccccc2)NC(=O)OC(C)(C)C)o1	112.0	78.7	-3.3
SMILES	SKBR3 24h inh	HER2 expr 66K	MMP-13 inhibitor
CCOc1ccccc1N1CCN(Cc2ccc(OC)c(OC)c2OC)CC1	99.2	69.4	3.4
O=S(=O)(CCSc1nc2ccccc2o1)c1nc2ccccc2s1	?	-14.5*	4.5
CCCCCn1c(SCC#N)nc2cc(C(=O)NC3CCCCC3)ccc2c1=O	46.5	-19.7*	-0.5
COC(=O)c1sccc1NC(=O)c1ccc(OC)cc1	90.8	66.8	0.9
Cn1cnc2c1c(=O)[nH]c(=O)n2C	93.8	-17.8*	1.3
COC(=O)C(Cc1cncn1COCc1ccccc1)NC(=O)OC(C)(C)C (stereo unspecified)	/	74.3	-1.8
C=C(C)Cn1c(-c2ccc(OC)cc2)nc2ccccc21	94.9	-20.1*	-19.6
CCOc1ccc(-c2[nH]ncc2Oc2ccccc2OC)c(O)c1	78.0	66.4	0.4
CC(C)=CCSc1nnc([C@@H](NC(=O)OC(C)(C)C)C(C)C)o1	92.8	93.8	4.4
Cc1nn2c(c1-c1ccccc1)NC1=C(C(=O)CCC1)C2c1cccnc1 (stereo unspecified)	95.8	107.4	-18.7
O=C(O)C1CSC2(c3ccc4c(c3)OCCO4)CCC(=O)N12 (stereo unspecified)	100.7	94.1	-1.5
Cc1ccccc1CS(=O)(=O)c1nnc([C@H](CC(C)C)NC(=O)OC(C)(C)C)o1	85.2	-13.9*	-8.2
CCOc1ccccc1N1CCN(Cc2ccc(OC)c(OC)c2)CC1	/	-19.9*	-1.8
CCOC(=O)CN1CC23C=CC(O2)C(C(=O)Nc2cc(OC)ccc2OC)C3C1=O (stereo unspecified)	/	109.0	14.2*
CCN(CC)S(=O)(=O)c1cccc(C(=O)Nc2nc3cc4c(cc3s2)OCCO4)c1	/	63.3	-8.0
C=CCn1cnc2c(c1=O)c1nc3ccccc3nc1n2/N=C/c1cccc(OC)c1OC	104.9	96.2	-0.5
Cn1c(=O)[nH]c(=O)c2c1ncn2CCN1CCOCC1	95.2	109.1	1.7
